# Measurements as given in the OligoGym collection.
# Biological target: PKLR
# Assay: pooled miR-30 sensor sort-seq; sequence = guide strand
# Conditions: shRNA
# Note: reference of the scale not given here.
row,Sequence,sensor-assay potency score (higher = more potent)
1,ATGGACTTTGCTAAGTCTCTTT,-0.987
2,TCAATTTTGCTGATGATCTTGA,0.666
3,TCGTGGTTCTCAATTTTGCTGA,-0.424
4,TTGATCATCTCCTTGAGGCGCT,1.07
5,TTGCTGATGATCTTGATGCCGT,-0.495
6,TAGCTCCTCAAACAGCTGCCGG,-1.23
7,ATGCTCTCCAGCATCTGTGTGG,-1.11
8,TCGCTTGTCTCTGCCCTCGTTG,-1.2
9,TAGATGACAGTTATAGTCTCAG,-0.0862

# Biological target: PLA2G4A
# Assay: as above
# Conditions: shRNA
row,Sequence,sensor-assay potency score (higher = more potent)
1,TAGTCAGTGAATAACATTCATA,-0.999
2,TAAAGCTGAATCACTCACCAAG,-0.42
3,TTCTTCATTAATCTCCTCTGGC,-0.109
4,TAGTTCTTCATTAATCTCCTCT,0.214
5,TGATTCATCATCACTGTCCGAG,0.0963
6,TTTGATAGTCACTTCCAGCATC,-0.254
7,TTGTCTGAAAGTCTTCTCCTGA,0.182
8,TACAAGGTTGACATATACCAGG,-0.86
9,TTTAAAGACATAGCACTCCTTC,-0.0879
10,TTTGCTTCCAAATAAGTCGGGA,0.33
11,TATCTTTTAACTTTCTGTGGTG,-0.296
12,TATCACATCAATGTTGTTCAGA,0.0915

# Biological target: PLA2G4F
# Assay: as above
# Conditions: shRNA
row,Sequence,sensor-assay potency score (higher = more potent)
1,TTGCAGGTAACAGATCCGGGGT,-0.679
2,TAGTACTGTAGCCGCTCCGTGG,-1.01
3,TTGGCCACTATCCTAGTCTGGG,-0.525
4,TAGAGTGTGGAGATGCACCAGG,-0.214
5,TTTGTCGCTCCACACCTGGGGC,-1.27
6,TTGTTCTTGATAGCAGTGCATC,-1.66
7,TATATTTGCATGATGTGGCCAC,0.329
8,TTCTTGATAGCAGTGCATCCAG,-0.546
9,TCGTCTGTGATATTCACACTGC,-0.569
10,TTGTTCAGGACGTTGTATCGAC,0.0752
11,TGAACTCGCACCACTCTGCAAA,-0.822
12,TTGCACATAGCAGTCGGCTTTG,-0.794

# Biological target: PLA2R1
# Assay: as above
# Conditions: shRNA
row,Sequence,sensor-assay potency score (higher = more potent)
1,TTGAGCATTCAACCAAACCATC,-1.81
2,TATCACAACCTACTTCTGCAGA,-0.52
3,TAAAAGATTAGAACCTTCCTTT,0.786
4,TTTTCTTCTAAATATACTGTAC,-0.623
5,TTTTTCACTATGAAATACCTTG,-0.37
6,TTTCTGAGCACAACTCTGGGTG,-0.349
7,TAATGCACTGTTATCAGCCTGA,0.301
